Results taken from the supplement of paper PMC11219838.

test system: Caenorhabditis elegans L1 (N2); assay: survival and reproduction score of C. elegans L1 (0: 0-10 living worms, 1: 11-20, 2: 21-50, 3: >50, 4: overgrown) (score 0-4); higher = more worms, less nematicidal, active = 1 or less; extreme values may be limits of the assay; conditions: 60 µM; 6 days; temperature: 20 °C
In short: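 About 20 synchronized C. elegans N2 L1s were added per 96-well well with E. coli HB101 in liquid NGM, and compound was pinned to 60 µM final (0.6% v/v DMSO). Sealed plates were shaken at 200 rpm for 6 days at 20 °C. Survival and reproduction were scored under a dissection microscope as an ordinal score of living worms per well. The scale ran 0 (0–10 worms) to 4 (overgrown, starved), and two biological replicates were averaged.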

SMILES | survival and reproduction score
Fc1ccc(-c2nc(-c3ccc4c(c3)OCO4)no2)cc1 | 4 (inactive)
CCNC(=O)c1ccccc1-c1nc(-c2ccc(F)cc2)no1 | 2 (inactive)
Cn1cc(C(=O)CSc2nnc(-c3ccccc3)o2)c2ccccc21 | 0 (active)
Cc1cc(C)c(C)c(OCc2nc(-c3cccnc3)no2)c1 | 4 (inactive)
Brc1ccccc1-c1nc(-c2ccncc2)no1 | 0 (active)
O=C(Nc1ccc(-c2noc(COc3ccccc3Cl)n2)cc1)c1ccccn1 | 4 (inactive)
CCOc1cc(-c2nc(-c3ccc(C)nc3OC)no2)cc(OCC)c1OCC | 4 (inactive)
Ic1ccc(CSc2nnc(-c3ccco3)o2)cc1 | 3.5 (inactive)
N#Cc1ccccc1CSc1nnc(-c2ccccc2)o1 | 4 (inactive)
Cc1cc(C)c(CSc2nnc(-c3ccccc3)o2)c(C)c1 | 4 (inactive)
CC(Oc1ccc(C(C)(C)C)cc1)c1nc(-c2ccncc2)no1 (centres undefined) | 4 (inactive)
Cc1ccc(-c2nc(-c3ccccc3Cl)no2)c(Cl)c1 | 4 (inactive)
Cc1cc(OCc2nc(-c3cccnc3)no2)ccc1Cl | 4 (inactive)
CCCCc1nc(-c2ccc(-c3ccc(C)cc3)nc2OC)no1 | 4 (inactive)
COc1ccc(-c2nnc(SCC(=O)Nc3cc(Cl)ccc3C)o2)cc1 | 4 (inactive)
O=C(CSc1nnc(-c2ccc(Cl)cc2)o1)NC1CCCCC1 | 4 (inactive)
Clc1cc(Br)ccc1OCc1nc(-c2cccnc2)no1 | 4 (inactive)
COc1ccc(-c2noc(-c3ccc(C)cc3)n2)cc1 | 3 (inactive)
C(=C\c1ccccc1)/CSc1nnc(-c2ccncc2)o1 | 4 (inactive)
Cc1ccc(-c2noc(COc3cc(C)ccc3C)n2)cc1 | 4 (inactive)

SMILES | survival and reproduction score
CC1CC(C)CN(C(=O)CSc2nnc(-c3ccccc3)o2)C1 (centres undefined) | 4 (inactive)
O=C(c1ccccc1-c1nc(-c2ccccc2Cl)no1)N1CCCCC1 | 4 (inactive)
Clc1ccc(-c2nc(-c3ccncc3)no2)cc1Cl | 4 (inactive)
O=C(CSc1nnc(-c2ccc(Cl)cc2Cl)o1)c1ccc2c(c1)OCCO2 | 4 (inactive)
Cc1ccc(OC(C)c2nc(-c3cccnc3)no2)cc1 (centres undefined) | 4 (inactive)
CN(C)C(=O)c1ccccc1-c1nc(-c2ccccc2Cl)no1 | 4 (inactive)
CC(=O)Nc1cccc(-c2nnc(SCc3ccccc3)o2)c1 | 4 (inactive)
Cc1cc(C)cc(OCc2nc(-c3cc(C)nc4ccccc34)no2)c1 | 4 (inactive)
c1ccc(-c2noc(C3COc4ccccc4O3)n2)cc1 (centres undefined) | 0 (active)
COc1ccc(NC(=O)CSc2nnc(-c3ccccc3)o2)cc1 | 4 (inactive)
O=C(Nc1cccc(-c2noc(COc3ccccc3)n2)c1)c1cccs1 | 4 (inactive)
c1coc(-c2nnc(-c3ccco3)o2)c1 | 4 (inactive)
Fc1ccc(OCc2nc(-c3ccc(Cl)cc3)no2)cc1 | 4 (inactive)
Cc1ccc(OCc2nc(-c3ccc(Cl)cc3)no2)cc1 | 4 (inactive)
Cc1ccccc1-c1noc(-c2ccccc2C(=O)NCc2ccccc2)n1 | 4 (inactive)
N#Cc1ccccc1CSc1nnc(-c2ccco2)o1 | 4 (inactive)
CCOc1nc(C)ccc1-c1noc(-c2ccccc2F)n1 | 4 (inactive)
COc1ccc(-c2noc(-c3ccc(C)cc3Cl)n2)cc1 | 4 (inactive)
Cc1ccc(-c2noc(-c3ccc(-n4nncc4C)cc3)n2)cc1 | 4 (inactive)
